The results in this text go back to PMC4336329 (PLoS ONE, 2015).

The campaign covered roughly 310,000 compounds. About 14,000 (4.5%) showed an effect of 50% or more. Effects have a minus sign here. Shown is part of a subset that was picked to be rich in strong results.
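Also: peak tail current of the secondary pulse compared with the same well before compound.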

Sequence of human ether-à-go-go-related gene (hERG) potassium channel (Q12809 whole entry, looked up): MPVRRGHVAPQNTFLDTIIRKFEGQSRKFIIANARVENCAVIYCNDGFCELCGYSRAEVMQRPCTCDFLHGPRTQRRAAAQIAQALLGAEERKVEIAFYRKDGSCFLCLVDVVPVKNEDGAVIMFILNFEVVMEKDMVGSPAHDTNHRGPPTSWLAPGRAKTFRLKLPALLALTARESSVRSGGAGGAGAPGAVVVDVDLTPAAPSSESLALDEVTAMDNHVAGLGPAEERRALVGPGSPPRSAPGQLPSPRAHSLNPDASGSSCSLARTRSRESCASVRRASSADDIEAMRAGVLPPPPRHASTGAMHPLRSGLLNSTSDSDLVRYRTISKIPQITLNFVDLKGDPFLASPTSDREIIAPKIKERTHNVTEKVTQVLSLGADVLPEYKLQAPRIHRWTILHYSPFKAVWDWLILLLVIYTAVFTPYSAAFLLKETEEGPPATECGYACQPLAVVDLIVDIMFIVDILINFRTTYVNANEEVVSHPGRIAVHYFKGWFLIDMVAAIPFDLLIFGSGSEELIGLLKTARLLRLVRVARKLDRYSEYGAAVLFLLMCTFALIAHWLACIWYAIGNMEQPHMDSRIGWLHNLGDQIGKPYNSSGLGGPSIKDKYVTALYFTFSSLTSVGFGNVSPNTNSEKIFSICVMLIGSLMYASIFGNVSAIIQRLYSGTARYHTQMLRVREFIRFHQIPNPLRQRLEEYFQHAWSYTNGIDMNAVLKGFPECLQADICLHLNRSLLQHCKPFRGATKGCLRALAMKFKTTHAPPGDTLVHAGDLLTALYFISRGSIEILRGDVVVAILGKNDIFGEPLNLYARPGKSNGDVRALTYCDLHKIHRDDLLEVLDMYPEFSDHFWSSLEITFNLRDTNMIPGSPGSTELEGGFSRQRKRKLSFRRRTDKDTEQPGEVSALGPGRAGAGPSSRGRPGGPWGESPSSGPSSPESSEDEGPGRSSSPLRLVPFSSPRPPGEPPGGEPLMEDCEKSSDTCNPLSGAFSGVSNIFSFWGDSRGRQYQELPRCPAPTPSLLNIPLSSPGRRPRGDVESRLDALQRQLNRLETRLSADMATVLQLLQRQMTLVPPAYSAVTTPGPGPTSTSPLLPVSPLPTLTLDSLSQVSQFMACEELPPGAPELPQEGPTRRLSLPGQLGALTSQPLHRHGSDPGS

This test concerns the target human ether-à-go-go-related gene (hERG) potassium channel (human, UniProt Q12809). Nature of the test: primary screen, population patch clamp on CHO cells stably expressing hERG; higher = less effect of the substance.
On to `CC(C)C(NC(=O)c1ccc(C(C)(C)C)cc1)C(=O)NC1=NCCS1` (stereo not shown), for which the “hERG current change (%, negative = inhibition) at 10uM” value is -6.13%.

For `Cc1ccc(-n2ncc3c2CC(C)(C)CC3NC(=O)CCN2CCCCC2=O)cc1` (stereo not shown), the “hERG current change (%, negative = inhibition) at 10uM” value is on record as 3.16%.

For the molecule `CCCCN(CC)C(=S)Nc1ccc2nc3n(c(=O)c2c1)CCCCC3`, the “hERG current change (%, negative = inhibition) at 10uM” value was -59%.

Consider `CN(Cc1nccs1)C(=O)c1ccc(OC2CCN(CCc3ccccc3)CC2)cc1`, for which the “hERG current change (%, negative = inhibition) at 10uM” value was -58.9%.

For the molecule `CSc1ccc(CNC2CC2)cc1.Cl`, the “hERG current change (%, negative = inhibition) at 10uM” value is -7.3%.

On to `CCCNC(=O)N(CCOC)CC1CCCN(C2Cc3ccccc3C2)C1` (stereo not shown), for which the “hERG current change (%, negative = inhibition) at 10uM” value is reported as -47.8%.

`O=C(NN1CC(C(=O)OCc2ccc(Cl)cc2Cl)CC1=O)c1ccccc1` (stereo not shown): the “hERG current change (%, negative = inhibition) at 10uM” value stood at -16.5%.

As to `CC(=O)C(C)Oc1ccc2c3c(c(=O)oc2c1)CCCC3` (stereo not shown), the “hERG current change (%, negative = inhibition) at 10uM” value is on record as -12.8%.

As to `Cc1ccc(CN2C(=O)N/C(=C/c3ccc(-c4ccc(C(=O)O)cc4)o3)C2=O)cc1`, the “hERG current change (%, negative = inhibition) at 10uM” value is reported as 0.0417%.

For the molecule `CCS(=O)(=O)Nc1ccc(C2=NN(C(=O)c3ccco3)C(c3cccs3)C2)cc1` (stereo not shown), the “hERG current change (%, negative = inhibition) at 10uM” value turned out to be -1.38%.

With `Cn1c(=S)c2[nH]c(SCCN3CCCC3)nc2n(C)c1=O`, the “hERG current change (%, negative = inhibition) at 10uM” value is reported as 10.5%.

As for `Cc1ccc(CN(C)CC(=O)Nc2cccc([N+](=O)[O-])c2)o1`, the “hERG current change (%, negative = inhibition) at 10uM” value was -58.4%.

For the molecule `Cc1ccc(CN2CCN(Cc3cn[nH]c3-c3ccccc3)CC2CCO)o1` (stereo not shown), the “hERG current change (%, negative = inhibition) at 10uM” value is reported as -12.7%.

For the molecule `CNC(=S)N1CCN(CCN=Cc2c(O)n(-c3ccc(C)cc3)c(=S)[nH]c2=O)CC1`, the “hERG current change (%, negative = inhibition) at 10uM” value is listed as 21.2%.

For `CC1(c2ccccc2)NC(=O)N(CC(=O)NC(=O)NC2CCCC2)C1=O` (stereo not shown), the “hERG current change (%, negative = inhibition) at 10uM” value is recorded as 0.115%.

In the case of `CCN1CCN(CC(=O)Nc2sc3c(c2C#N)CCC3)CC1`, the “hERG current change (%, negative = inhibition) at 10uM” value was -18.1%.

For `Cc1ccc(S(=O)(=O)N2CCN(C(=O)CCC(=O)NCc3cccc(C(F)(F)F)c3)CC2)cc1`, the “hERG current change (%, negative = inhibition) at 10uM” value is reported as -54.2%.

For the molecule `O=C(NCc1cccnc1)c1sc2ccccc2c1Cl`, the “hERG current change (%, negative = inhibition) at 10uM” value is -28.9%.

For the molecule `CC(=C/c1ccccc1)/C=C1/SC(N2CCOCC2)=NC1=O`, the “hERG current change (%, negative = inhibition) at 10uM” value is -20.1%.

Take `Cc1ccc2c(c1)c1nnc(SCC(=O)Nc3cccc(Cl)c3C)nc1n2CC(=O)O`: the “hERG current change (%, negative = inhibition) at 10uM” value is listed as 19.6%.

For the molecule `Cc1ccc(Cl)cc1N1CCN(S(C)(=O)=O)CC1`, the “hERG current change (%, negative = inhibition) at 10uM” value is -5.31%.

Consider `COc1ccc(-c2nc3ccccc3o2)cc1NC(=O)c1ccc(Br)o1`, for which the “hERG current change (%, negative = inhibition) at 10uM” value is given as 4.92%.

As for `CC(=O)N1CCOc2cc(S(=O)(=O)NCc3ccc(F)cc3)c(C)cc21`, the “hERG current change (%, negative = inhibition) at 10uM” value stood at -16.6%.

With `CCOC(=O)N1CCN(C(=O)c2ccc3c(c2)sc2nc(-c4ccccc4)cn23)CC1`, the “hERG current change (%, negative = inhibition) at 10uM” value was found to be -49.3%.

Regarding `Cc1ccc2c(c1)C1CN(C)CCC1N2CC(=O)N(C)c1ccccc1` (stereo not shown), the “hERG current change (%, negative = inhibition) at 10uM” value is reported as 6.34%.

For `CCCCn1c(N)c(C(=O)NCCN2CCOCC2)c2nc3ccccc3nc21`, the “hERG current change (%, negative = inhibition) at 10uM” value is -64.1%.

For `CC(=O)NC(CC(=O)Nc1cccc(S(=O)(=O)N2CCCCC2)c1)c1ccccc1` (stereo not shown), the “hERG current change (%, negative = inhibition) at 10uM” value is recorded as -1.76%.

Consider `Cc1oc2cc(OCc3cnn(-c4ccccc4)c3)ccc2c(=O)c1Oc1ccccc1F`, for which the “hERG current change (%, negative = inhibition) at 10uM” value is -11.2%.

Take `CCN(CC(=O)NC(=O)NCc1ccccc1)Cc1ccccc1`: the “hERG current change (%, negative = inhibition) at 10uM” value was found to be -20.6%.

Consider `Cc1ccc(C(C)C)cc1OCCCCN1CCCC1`, for which the “hERG current change (%, negative = inhibition) at 10uM” value is listed as -49%.

As for `O=[N+]([O-])c1ccc(Oc2ccc(S(=O)(=O)N3CCOCC3)cc2)cc1`, the “hERG current change (%, negative = inhibition) at 10uM” value is on record as -63.4%.

As for `CCOCc1nnc(NC(=O)CSc2ccc(C)cc2)s1`, the “hERG current change (%, negative = inhibition) at 10uM” value is reported as 6.61%.

Regarding `O=C(COc1ccccc1)N1CCN(S(=O)(=O)c2cccs2)CC1`, the “hERG current change (%, negative = inhibition) at 10uM” value was -31%.

As to `CC1(C)Cc2c(c(N3CCCC3)nc3sc4c(N5CCNCC5)ncnc4c23)CO1`, the “hERG current change (%, negative = inhibition) at 10uM” value was determined as -35.2%.

On to `Cc1ccc(NS(=O)(=O)c2ccc(NC(=O)N3CCCCC3)cc2)cc1`, for which the “hERG current change (%, negative = inhibition) at 10uM” value is listed as 8.78%.

Take `Br.C=CCN1CCc2cccc3c2[C@H]1Cc1ccc(O)c(O)c1-3`: the “hERG current change (%, negative = inhibition) at 10uM” value is recorded as -19.3%.

In the case of `CCN=c1sc2ccccc2n1CC(O)COc1ccccc1` (stereo not shown), the “hERG current change (%, negative = inhibition) at 10uM” value is -44%.

Turning to `N=c1c(S(=O)(=O)c2ccccc2)cc2c(=O)n3ccccc3nc2n1Cc1cccnc1`, the “hERG current change (%, negative = inhibition) at 10uM” value is reported as -59.2%.

For the molecule `COc1ccccc1N1CCN(C(=O)c2cc3n(n2)C(C(F)(F)F)CC(c2ccco2)N3)CC1` (stereo not shown), the “hERG current change (%, negative = inhibition) at 10uM” value is -1.94%.

As for `Cc1ccc(CNC(=O)COC(=O)C2CCN(S(=O)(=O)c3cccs3)CC2)cc1`, the “hERG current change (%, negative = inhibition) at 10uM” value is -50.5%.

Take `CC1(C)C(=O)OC(c2ccc([N+](=O)[O-])cc2)C(C)(C)C1=O` (stereo not shown): the “hERG current change (%, negative = inhibition) at 10uM” value is listed as 18.4%.

Consider `Cc1ccc(CN2CCN(Cc3cnn(-c4ccc(F)cc4)c3)CC2CCO)o1` (stereo not shown), for which the “hERG current change (%, negative = inhibition) at 10uM” value is -56.1%.

For the molecule `CCOc1ccccc1-n1c(SCC(=O)NC2CCCC2)nnc1-c1ccoc1C`, the “hERG current change (%, negative = inhibition) at 10uM” value is -24%.
